Results from PubChem BioAssay (NCATS).
Inconclusive results are not listed. Entries that show only a call come without a potency. Active and inactive are the calls of the source. Unless noted, the call rests on the fitted dose curve; in most records, active means well fitted curve in the direction sought with a large enough effect; inconclusive means small, poorly fitted or top-dose-only effect, or another doubt; inactive means no such curve, though single readings can be large; an effect the other way counts as inactive or inconclusive.

Assays:
[1] = AP1 Signaling Pathway (AID 357; active means well fitted curve in either direction with a large enough effect, not every such curve was filed as active;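 further: ME-180 reporter cells stimulated with EGF at its EC50 level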); conditions: ME-180 AP-1-bla reporter, EGF-induced, beta-lactamase ratio, 5 h
Summary of the method: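 AP-1-bla ME-180 cells, Opti-MEM + 0.5% dialyzed FBS, plated overnight 37 °C. Cpd titration + EC50 EGF, 5 h 37 °C. CCF4 2.5 h RT; ex 405, em 460/530 ratio → %activity, AC50.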

[2] = molecular target: Cytochrome P450 1A2 (Homo sapiens) (UniProt P05177); experiment: p450-cyp1a2 (AID 410; calls by dose curve; further: potency means the concentration at half of the fitted maximal effect)
Summary of the method: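 Human CYP1A2 (20nM) demethylated Luciferin-ME at its Km (100uM) in 100mM KPO4. After 10 min compound preincubation, NADPH regeneration ran the reaction 60 min at room temperature. Luciferin was read by luminescence, normalized to 57 uM furafylline.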

[3] = NFAT Signaling Pathway (AID 444; active means well fitted curve in either direction with a large enough effect, not every such curve was filed as active;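 further: carbachol stimulus at about its EC50 of 1 µM final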); conditions: Jurkat NFAT-bla M1, carbachol, beta-lactamase ratio, 5 h
Summary of the method: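 Jurkat cells carrying an NFAT-driven β-lactamase reporter and co-transfected muscarinic M1 receptor were treated with compound plus carbachol (1 uM final, an EC50 level) for 5 h at 37 °C. CCF4 loading followed for 1 h at RT; 460/530 nm ratio gave %activity.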

[4] = Stat Signaling Pathway (AID 446; active means well fitted curve in either direction with a large enough effect, not every such curve was filed as active;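 further: ME-180 cervical cancer cells given 40 pM IL-6 alongside compound; SIE-controlled beta-lactamase reporter measured as 460/530 nm FRET emission ratio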); conditions: ME-180 SIE beta-lactamase reporter, IL-6 stimulated, 5 h
Summary of the method: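 Screening format detects activators and inhibitors alike: ME-180 SIE-bla cells stimulated at 40 pM IL-6 for 5 hrs with compound, then dual-emission beta-lactamase read at 405 nm excitation.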

[5] = molecular target: Glucocorticoid receptor (Homo sapiens) (UniProt P04150); experiment: GR-GFP Redistribution (AID 450;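 active means compounds whose dose series gives a full or clear partial fitted curve of increased nuclear translocation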; further: potency means the concentration at half of the fitted maximal effect); conditions: U2OS GR-GFP nuclear translocation, laser cytometry, 2 h
[6] = molecular target: Glucocorticoid receptor (Homo sapiens) (UniProt P04150); experiment: GR-EFC Redistribution (AID 451; calls by dose curve; further: potency means the concentration at half of the fitted maximal effect); conditions: CHO-K1 GR-EFC translocation, beta-gal luminescence, 2 h
Summary of the method: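 CHO-K1 cells stably expressing nuclear-localized β-gal enzyme acceptor and GR fused C-terminally to the enzyme donor fragment; ligand-driven nuclear translocation restores β-gal by complementation. Compounds titrated up to 46 uM final, 2 h at 37 °C; luminescence read.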

[7] = molecular target: Mitogen-activated protein kinase 10 (Mus musculus) (UniProt Q61831); experiment: JNK3 AlphaScreen Assay (AID 530; active means well fitted curve in either direction with a large enough effect, not every such curve was filed as active;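 further: kinase came from lysate of stimulated human HepG2 cells; signal reports phosphorylation of biotinylated GST-cJun 1-79 at Ser73 with 10 µM ATP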)
Summary of the method: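 JNK3 came from HepG2 lysates pre-activated with IL-1beta and TNF-alpha and phosphorylated biotinylated GST-cJun (1-79) at 10 uM ATP, pH 7.6, room temperature. Compounds were titrated. AlphaScreen signal used anti-phospho-cJun (Ser73) antibody.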

[8] = molecular target: 3',5'-cyclic-AMP phosphodiesterase 4B (Homo sapiens) (UniProt Q07343); experiment: qHTS Assay for Inhibitors of PDE-IV (AID 607; active means well fitted activation curve with a large enough effect in the main read-out, with a control signal flat, not every such curve was filed as active)
Summary of the method: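 The readout is membrane depolarisation from a cAMP-sensing CNG channel, detected with a potential dye at ex 535/em 590. Cells were HEK293-derived (endogenous PDE-IV) at 1000 cells/well, titrated up to 22.9 uM final.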

[9] = qHTS Assay for Lipid Storage Modulators (AID 1519; calls by dose curve); conditions: Drosophila S3 cells, BODIPY lipid droplet/cell ratio, laser cytometry, cells loaded with oleic acid; for activity change, negative = inhibition: at 25.7 µM (top of the series)
Summary of the method: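 Cells seeded at 5,000 per well were treated with compounds over a concentration series and loaded with oleic acid (400 uM, as added). Lipid droplet fluorescence (488 nm excitation, 500-530 nm channel) was read by laser-scanning cytometry and normalized to 20 uM Triacsin C.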

[10] = molecular target: ATP-dependent 6-phosphofructokinase (Trypanosoma brucei brucei) (UniProt O15648); experiment: qHTS Assay to Find Inhibitors of T. brucei phosphofructokinase: hit validation (AID 492961);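 further: luminescence reports ADP formed as PFK phosphorylates fructose-6-phosphate with ATP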
Summary of the method: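 Reaction: 0.1 M triethanolamine pH 8.0, 5 mM MgCl2, F6P 0.5 mM, ATP 0.1 mM, PFK 1.25 nM, 45 min RT. Read-out: ADP-Glo luminescence. Analysis: concentration-response fits, classed by r2 and efficacy.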

[11] = molecular target: Ubiquitin carboxyl-terminal hydrolase 1 (Homo sapiens) (UniProt O94782); experiment: Inhibitors of USP1/UAF1: Pilot qHTS (AID 504865);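 further: rhodamine fluorescence freed from ubiquitin-rhodamine substrate followed over time; top concentration of the series differs between compounds; nearly all actives have a fitted effect of over 35% in size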
Summary of the method: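 Kinetic fluorescence assay: 1nM USP1/UAF1, 15 min compound preincubation, then 150nM Ub-Rho; 480/540 nm.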

[12] = qHTS profiling for inhibitors of Plasmodium falciparum proliferation (AID 504749); further: nearly all actives have a fitted effect of over 60% in size; conditions: P. falciparum in erythrocytes, SYBR Green DNA, 72 h
Summary of the method: (§1)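 P. falciparum-infected erythrocytes (0.3% parasitemia, 2.5% hematocrit final) were exposed to compounds for 72 h at 37 C in 5% CO2, then lysed with SYBR Green buffer overnight at room temperature; parasite DNA fluorescence was normalized to artemisinin and DMSO controls.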

[13] = test system: AS120; experiment: as above; conditions: P. falciparum in erythrocytes, SYBR Green DNA, 72 h; series mostly up to 28.7 µM
Summary of the method: as §1

[14] = test system: CP238; experiment: as above; conditions: P. falciparum in erythrocytes, SYBR Green DNA, 72 h; series mostly up to 12.8 µM
Summary of the method: as §1

[15] = test system: CP250; experiment: as above; conditions: P. falciparum in erythrocytes, SYBR Green DNA, 72 h; series mostly up to 12.8 µM
Summary of the method: as §1

[16] = test system: CP262; experiment: as above; conditions: P. falciparum in erythrocytes, SYBR Green DNA, 72 h; series mostly up to 12.8 µM
Summary of the method: as §1

[17] = test system: CP265; experiment: as above; conditions: P. falciparum in erythrocytes, SYBR Green DNA, 72 h; series mostly up to 12.8 µM
Summary of the method: as §1

[18] = test system: FAB9; experiment: as above; conditions: P. falciparum in erythrocytes, SYBR Green DNA, 72 h; series mostly up to 12.8 µM
Summary of the method: as §1

[19] = test system: JCK; experiment: as above; conditions: P. falciparum in erythrocytes, SYBR Green DNA, 72 h; series mostly up to 12.8 µM
Summary of the method: as §1

[20] = test system: PC49; experiment: as above; conditions: P. falciparum in erythrocytes, SYBR Green DNA, 72 h; series mostly up to 12.8 µM
Summary of the method: as §1

[21] = at 7.69 µM (top of the series) unless noted
[22] = measured here: cell count channel max response
[23] = measured here: lipid channel max response
[24] = at 12.8 µM (top of the series), parasite line A
[25] = at 12.8 µM (top of the series), parasite line B

Sequence of 3',5'-cyclic-AMP phosphodiesterase 4B (Homo sapiens) (Q07343 whole entry, looked up): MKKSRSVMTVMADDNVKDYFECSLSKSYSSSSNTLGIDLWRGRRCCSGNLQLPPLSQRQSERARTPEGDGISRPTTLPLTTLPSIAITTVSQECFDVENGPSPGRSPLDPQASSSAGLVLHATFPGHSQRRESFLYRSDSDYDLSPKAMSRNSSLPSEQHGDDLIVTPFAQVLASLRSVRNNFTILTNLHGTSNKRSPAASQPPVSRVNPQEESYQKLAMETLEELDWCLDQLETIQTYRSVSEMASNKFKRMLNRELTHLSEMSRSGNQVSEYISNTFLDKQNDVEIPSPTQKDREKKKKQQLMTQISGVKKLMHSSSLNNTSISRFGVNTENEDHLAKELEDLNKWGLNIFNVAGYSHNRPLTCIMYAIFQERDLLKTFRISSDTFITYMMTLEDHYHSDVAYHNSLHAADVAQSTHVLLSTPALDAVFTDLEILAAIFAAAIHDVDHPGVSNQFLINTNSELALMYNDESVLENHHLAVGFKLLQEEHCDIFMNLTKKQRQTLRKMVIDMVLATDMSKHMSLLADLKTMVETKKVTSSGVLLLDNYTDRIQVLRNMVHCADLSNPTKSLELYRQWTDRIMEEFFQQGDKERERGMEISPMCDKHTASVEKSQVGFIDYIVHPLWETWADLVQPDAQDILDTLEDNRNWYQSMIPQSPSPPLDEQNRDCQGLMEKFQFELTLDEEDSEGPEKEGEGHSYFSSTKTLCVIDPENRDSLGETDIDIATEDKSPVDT
Sequence of ATP-dependent 6-phosphofructokinase (Trypanosoma brucei brucei) (O15648 whole entry, looked up): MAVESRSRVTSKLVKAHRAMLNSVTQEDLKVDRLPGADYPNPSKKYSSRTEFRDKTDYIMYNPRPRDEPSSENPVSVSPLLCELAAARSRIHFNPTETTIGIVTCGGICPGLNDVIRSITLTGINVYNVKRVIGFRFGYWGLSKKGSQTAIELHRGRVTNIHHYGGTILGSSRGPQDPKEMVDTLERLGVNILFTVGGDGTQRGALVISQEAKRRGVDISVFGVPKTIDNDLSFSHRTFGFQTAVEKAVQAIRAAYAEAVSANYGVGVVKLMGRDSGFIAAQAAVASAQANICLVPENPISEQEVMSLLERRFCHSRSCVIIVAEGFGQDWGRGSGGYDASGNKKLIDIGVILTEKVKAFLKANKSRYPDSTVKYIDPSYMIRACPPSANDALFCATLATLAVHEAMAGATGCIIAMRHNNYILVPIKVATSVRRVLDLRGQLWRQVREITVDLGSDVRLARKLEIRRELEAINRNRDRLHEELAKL
Sequence of Ubiquitin carboxyl-terminal hydrolase 1 (Homo sapiens) (O94782 whole entry, looked up): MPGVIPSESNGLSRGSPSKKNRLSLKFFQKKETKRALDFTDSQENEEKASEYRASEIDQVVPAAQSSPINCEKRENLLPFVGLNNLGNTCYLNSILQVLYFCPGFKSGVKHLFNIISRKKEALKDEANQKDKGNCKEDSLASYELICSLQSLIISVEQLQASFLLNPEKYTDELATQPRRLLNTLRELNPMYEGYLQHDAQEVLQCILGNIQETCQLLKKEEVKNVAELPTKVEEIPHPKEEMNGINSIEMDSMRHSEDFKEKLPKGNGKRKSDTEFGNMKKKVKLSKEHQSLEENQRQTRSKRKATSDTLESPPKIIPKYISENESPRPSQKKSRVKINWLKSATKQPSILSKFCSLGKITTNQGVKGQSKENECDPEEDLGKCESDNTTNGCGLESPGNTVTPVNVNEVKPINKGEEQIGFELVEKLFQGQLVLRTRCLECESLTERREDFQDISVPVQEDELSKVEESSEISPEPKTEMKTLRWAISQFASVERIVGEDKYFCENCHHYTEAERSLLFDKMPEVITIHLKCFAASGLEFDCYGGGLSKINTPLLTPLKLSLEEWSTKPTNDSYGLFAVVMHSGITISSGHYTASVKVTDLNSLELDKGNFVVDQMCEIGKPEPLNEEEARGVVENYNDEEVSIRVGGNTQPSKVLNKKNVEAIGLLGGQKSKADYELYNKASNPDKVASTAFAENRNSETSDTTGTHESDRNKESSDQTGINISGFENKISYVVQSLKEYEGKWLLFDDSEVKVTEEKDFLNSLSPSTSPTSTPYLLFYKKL
Sequence of Glucocorticoid receptor (Homo sapiens) (P04150 whole entry, looked up, the tested form may be a part): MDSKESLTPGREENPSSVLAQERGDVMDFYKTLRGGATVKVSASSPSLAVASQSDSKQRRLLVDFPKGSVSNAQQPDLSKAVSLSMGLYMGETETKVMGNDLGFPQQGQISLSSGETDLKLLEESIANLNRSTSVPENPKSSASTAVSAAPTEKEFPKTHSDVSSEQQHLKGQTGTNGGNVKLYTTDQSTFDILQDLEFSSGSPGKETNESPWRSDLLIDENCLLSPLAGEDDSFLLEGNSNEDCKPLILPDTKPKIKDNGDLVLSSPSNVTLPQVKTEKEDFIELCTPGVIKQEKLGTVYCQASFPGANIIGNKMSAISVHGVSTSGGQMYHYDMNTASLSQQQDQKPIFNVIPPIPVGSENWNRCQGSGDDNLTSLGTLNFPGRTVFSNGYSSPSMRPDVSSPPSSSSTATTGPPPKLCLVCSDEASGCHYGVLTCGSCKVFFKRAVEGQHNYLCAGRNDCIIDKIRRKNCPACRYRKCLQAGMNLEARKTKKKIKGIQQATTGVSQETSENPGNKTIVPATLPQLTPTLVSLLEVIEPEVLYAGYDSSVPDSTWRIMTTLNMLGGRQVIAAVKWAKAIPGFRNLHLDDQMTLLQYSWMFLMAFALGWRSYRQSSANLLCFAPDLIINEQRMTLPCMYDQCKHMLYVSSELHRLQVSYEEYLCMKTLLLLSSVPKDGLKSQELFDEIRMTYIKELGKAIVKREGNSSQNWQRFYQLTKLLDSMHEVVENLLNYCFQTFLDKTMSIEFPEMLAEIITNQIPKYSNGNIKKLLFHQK
Sequence of Cytochrome P450 1A2 (Homo sapiens) (P05177 whole entry, looked up): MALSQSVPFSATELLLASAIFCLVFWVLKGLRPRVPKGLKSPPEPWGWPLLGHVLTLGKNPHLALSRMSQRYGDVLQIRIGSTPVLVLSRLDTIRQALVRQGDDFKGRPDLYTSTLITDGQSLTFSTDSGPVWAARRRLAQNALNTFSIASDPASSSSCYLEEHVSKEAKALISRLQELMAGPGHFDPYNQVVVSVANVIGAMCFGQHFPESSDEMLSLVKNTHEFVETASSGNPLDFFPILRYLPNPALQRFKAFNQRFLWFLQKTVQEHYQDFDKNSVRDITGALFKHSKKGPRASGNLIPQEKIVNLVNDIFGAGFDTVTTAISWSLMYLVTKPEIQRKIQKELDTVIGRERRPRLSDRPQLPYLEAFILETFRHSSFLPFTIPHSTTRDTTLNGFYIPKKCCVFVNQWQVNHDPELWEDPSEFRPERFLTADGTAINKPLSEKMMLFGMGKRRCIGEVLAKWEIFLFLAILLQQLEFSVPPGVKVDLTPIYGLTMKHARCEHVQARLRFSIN

With `CCC[C@H]1C(=O)N2C(N(C)C)=Nc3ccc(C)cc3N2C1=O` the activity change, negative = inhibition [1, 21] was 1.43% [at 17.2 µM] (inactive), the Potency [2] was 1.58 µM (active) and the activity change, negative = inhibition [3, 21] was -21% [at 17.2 µM] (inactive). The activity, negative = inhibition [4, 21] was -9.03% [at 17.2 µM] (inactive), the Potency [5] was > 20.6 µM (inactive) and the Potency [6] was > 20.6 µM (inactive). For the same compound, the Potency [7] was “inactive”, the Potency [8] was “inactive” and the activity change, negative = inhibition [9] was -3.21% (inactive). The max response [9, 22] was -10.8%, the max response [9, 23] was -12% and the outcome [10] was “inactive”. The Potency [11] was “inactive”, the activity, negative = inhibition [12, 24] was 12.2% (inactive) and the activity, negative = inhibition [12, 25] was -0.686% (inactive). The Potency [13] was “inactive”, the Potency [14] was “inactive” and the Potency [15] was “inactive”. For the same compound, the Potency [16] was “inactive”, the Potency [17] was “inactive” and the Potency [18] was “inactive”. The Potency [19] was “inactive” and the Potency [20] was “inactive”.
With `CCN[C@@H]1C[C@H](C)S(=O)(=O)c2sc(S(N)(=O)=O)cc21` the activity change, negative = inhibition [1, 21] was -11.2% [at 17.2 µM] (inactive), the Potency [2] was “inactive” and the activity change, negative = inhibition [3, 21] was -16.8% [at 17.2 µM] (inactive). For the same compound, the activity, negative = inhibition [4, 21] was -13.1% [at 17.2 µM] (inactive), the Potency [5] was > 20.6 µM (inactive) and the Potency [6] was > 20.6 µM (inactive). For the same compound, the Potency [7] was “inactive”, the Potency [8] was “inactive” and the activity change, negative = inhibition [9] was -5.41% (inactive). The max response [9, 22] was -1.77%, the max response [9, 23] was -5.35% and the outcome [10] was “inactive”. For the same compound, the activity, negative = inhibition ([12]; at 28.7 µM (top of the series), parasite line A) was 7.35% (inactive), the activity, negative = inhibition ([12]; at 28.7 µM (top of the series), parasite line B) was 9.64% (inactive) and the Potency [13] was “inactive”. For the same compound, the Potency [14] was “inactive”, the Potency [15] was “inactive” and the Potency [16] was “inactive”. The Potency [17] was “inactive”, the Potency [18] was “inactive” and the Potency [19] was “inactive”. For the same compound, the Potency [20] was “inactive”.
For `NS(=O)(=O)c1cc([C@@]2(O)NC(=O)c3ccccc32)ccc1Cl`, the activity change, negative = inhibition [1, 21] was -7.43% [at 17.2 µM] (inactive), the Potency [2] was “inactive” and the activity change, negative = inhibition [3, 21] was -15.2% [at 17.2 µM] (inactive). For the same compound, the activity, negative = inhibition [4, 21] was 1.16% [at 17.2 µM] (inactive), the Potency [5] was > 20.6 µM (inactive) and the Potency [6] was > 20.6 µM (inactive). The Potency [7] was “inactive”, the Potency [8] was “inactive” and the activity change, negative = inhibition [9] was -1.2% (inactive). The max response [9, 22] was -12.6%, the max response [9, 23] was -14.5% and the outcome [10] was “inactive”. The Potency [11] was “inactive”, the activity, negative = inhibition [12, 24] was -2.59% (inactive) and the activity, negative = inhibition [12, 25] was 2.66% (inactive). The Potency [13] was “inactive”, the Potency [14] was “inactive” and the Potency [15] was “inactive”. The Potency [16] was “inactive”, the Potency [17] was “inactive” and the Potency [18] was “inactive”. The Potency [19] was “inactive” and the Potency [20] was “inactive”.
With `C[C@]12CCC3c4ccc(O)cc4CCC3[C@@H]1CCC2=O` (stereo not given in full) the activity change, negative = inhibition ([1]; at 17.2 µM (top of the series)) was 0.112% (inactive), the activity change, negative = inhibition ([1]; at 38 µM (top of the series)) was -3.57% (inactive) and the activity change, negative = inhibition ([3]; at 17.2 µM (top of the series)) was -16.8% (inactive). For the same compound, the activity change, negative = inhibition ([3]; at 38 µM (top of the series)) was -2.29% (inactive), the activity, negative = inhibition ([4]; at 17.2 µM (top of the series)) was -9.06% (inactive) and the activity, negative = inhibition ([4]; at 38 µM (top of the series)) was -20.6% (inactive). The Potency [7] was “inactive”, the Potency [8] was “inactive” and the activity change, negative = inhibition [9] was -0.972% (inactive). The max response [9, 22] was -7.49%, the max response [9, 23] was -8.59% and the Potency [11] was “inactive”.
